For experiment [1], the target named is T1, Aspartate--tRNA(Asp/Asn) ligase (Mycobacterium tuberculosis (strain ATCC 25618 / H37Rv)) (UniProt P9WFW3). Further: in the data most compounds retested in dose-response had high values.
T1 sequence (whole entry): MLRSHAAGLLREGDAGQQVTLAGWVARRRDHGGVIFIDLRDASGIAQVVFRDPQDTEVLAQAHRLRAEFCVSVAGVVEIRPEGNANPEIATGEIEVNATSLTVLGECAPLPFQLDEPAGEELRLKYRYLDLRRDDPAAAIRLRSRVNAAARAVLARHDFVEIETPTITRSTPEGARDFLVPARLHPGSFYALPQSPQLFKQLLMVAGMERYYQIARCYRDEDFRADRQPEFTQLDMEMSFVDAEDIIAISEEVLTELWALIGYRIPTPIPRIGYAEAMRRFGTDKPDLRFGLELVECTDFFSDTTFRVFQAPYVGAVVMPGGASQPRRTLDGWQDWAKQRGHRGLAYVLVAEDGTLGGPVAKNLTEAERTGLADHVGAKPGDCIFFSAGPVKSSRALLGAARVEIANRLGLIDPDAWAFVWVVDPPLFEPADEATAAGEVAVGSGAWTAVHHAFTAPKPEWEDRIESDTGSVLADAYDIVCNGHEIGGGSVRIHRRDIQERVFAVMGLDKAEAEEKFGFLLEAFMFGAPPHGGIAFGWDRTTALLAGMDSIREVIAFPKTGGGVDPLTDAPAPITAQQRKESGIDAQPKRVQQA
The experiment in a line: Assay for Asp RNA synthetase-1 from Mycobacterium tuberculosis. Conditions: 30 µM. In kind it is functional. Details: scale not given: direction of the effect not stated beside the values.

Experiment [2] concerns the target Shiga toxin 2 (Escherichia coli O157:H7) (UniProt P09385+P09386). Put plainly: E. coli 0.157:H7 Shiga Toxin SOP - stx2 screening assay. The format is functional. More on the design: scale not given: direction of the effect not stated beside the values. Conditions: 30 µM.

As to `CC(CCN1CCn2nc(CNC(=O)N(C)C)cc2C1)c1ccccc1` (centres undefined), the Percent Effect was -3.2% in experiment [1] and -1.92% in experiment [2].

For the molecule `CN(C)C(=O)N1CCOCC2(CCN(c3ncccn3)C2)C1` (centres undefined), the Percent Effect in experiment [1] came out at 0.466%; in experiment [2], 10%.

Turning to `CNC(=O)CCCNCc1c(C)nn(C)c1N(C)C`, the Percent Effect in experiment [1] is 2.12%; in experiment [2], -15.3%.

Turning to `O=C(Nc1ccnc(OC2CCOC2)c1)C1CCC1` (centres undefined), the Percent Effect was -4.32% in experiment [1] and -20.1% in experiment [2].

Turning to `Cc1c[nH]nc1C1CCN(S(=O)(=O)N(C)C)CC1`, the figures for the Percent Effect in experiment [1] and in experiment [2] were 2.31% and -2.83%, respectively.

Consider `CCN(C)c1ncnc2c1CCN(Cc1ccoc1)CC2`, for which the Percent Effect was 5.11% in experiment [1] and -28.5% in experiment [2].

With `CCC(=O)N1CCc2nc3cc(OC)c(OC)cc3c(=O)n2CC1`, the values for the Percent Effect in experiment [1] and in experiment [2] were -5.4% and -7.9%, respectively.

On to `O=C(c1ccccn1)N1CCc2nc(-c3cnccn3)nc(O)c2C1`, for which the Percent Effect in experiment [1] is -1.53%; in experiment [2], -15.6%.

As to `CC(=O)N1CCN(CC2CCOc3ccccc3C2)CC1` (centres undefined), the Percent Effect in experiment [1] was 1.75%; in experiment [2], -26.3%.

As to `Cc1ccccc1OCCC(=O)OC(C)C(=O)Nc1sccc1C(N)=O` (centres undefined), the Percent Effect is -2.83% in experiment [1] and -38.1% in experiment [2].

On to `Cc1noc([C@H]2C[C@@H]3CCN(C(=O)C4CCOCC4)C[C@H]3O2)n1`, for which the Percent Effect in experiment [1] was 1.08%; in experiment [2], -0.561%.

On to `c1ccc(-n2ncc(CN3CCCC3Cn3cccn3)n2)cc1` (centres undefined), for which the Percent Effect in experiment [1] is -5.28%; in experiment [2] it was 2.57%.

`CCn1nc(-c2ccccc2F)ccc1=O`: the results for the Percent Effect in experiment [1] and in experiment [2] were 0.691% and -6.78%, respectively.

Turning to `CCc1ccc(C(=O)Nc2ccc(CC3CC(=O)NC3=O)cc2)cc1` (centres undefined), the results for the Percent Effect in experiment [1] and in experiment [2] were 7.7% and -36.3%, respectively.

Consider `CCc1ccc(CN2CC[C@H]3C[C@H](c4nnc(C)[nH]4)O[C@@H]3C2)o1`, for which the Percent Effect in experiment [1] was found to be 0.228%; in experiment [2] it was 1.93%.

`COc1ccc(COCC(O)CNC(=O)c2cccnc2)cc1` (centres undefined): the Percent Effect in experiment [1] was -1.27%; in experiment [2], -12.2%.

In the case of `Cc1ccc(CC(=O)N2Cc3nccn3CC(Cn3cccn3)C2)cc1` (centres undefined), the Percent Effect is 0.0228% in experiment [1] and -2.6% in experiment [2].

The values above are taken from ChEMBL document CHEMBL3988442, “University of Dundee, Small-Polar-MMV Screening Library” (2021).
